Results from the supplement of paper PMC11732987, “Enantioselective OTUD7B fragment discovery through chemoproteomics screening and high-throughput optimisation” (Communications Chemistry, 2025).

How the values were obtained:
Assay in all cases: log2 ratio of Biotin-Ahx-Ub-VS probe labelling (fragment/DMSO); higher = less target engagement (more negative = stronger competition), active = hit call of the paper (q ≤ 0.05, log2 ratio ≤ -1)
Conditions in all cases: compound concentration: 200 uM; treatment time: 3 h
USP34 = USP34 (UniProt Q70CQ2)
Outline: (§1)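 Labelled DUBs from HEK293T lysate were NeutrAvidin-enriched, digested with LysC and trypsin, and run by diaPASEF LC-MS/MS. Before that, each 495 µg sample in Tris/CHAPS/IGEPAL buffer with protease inhibitors was treated in triplicate with fragment at 200 µM or vehicle for 3 h, then with Biotin-Ahx-Ub-VS at 0.5 µM final for 1 h. Values are average log2 ratios of fragment over vehicle by unpaired t-test, based on global-median-normalised Spectronaut label-free quantities from proteins with ≥2 unique peptides.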

USP36 = molecular target: T1, USP36 (UniProt Q9P275)
T1 sequence (whole entry): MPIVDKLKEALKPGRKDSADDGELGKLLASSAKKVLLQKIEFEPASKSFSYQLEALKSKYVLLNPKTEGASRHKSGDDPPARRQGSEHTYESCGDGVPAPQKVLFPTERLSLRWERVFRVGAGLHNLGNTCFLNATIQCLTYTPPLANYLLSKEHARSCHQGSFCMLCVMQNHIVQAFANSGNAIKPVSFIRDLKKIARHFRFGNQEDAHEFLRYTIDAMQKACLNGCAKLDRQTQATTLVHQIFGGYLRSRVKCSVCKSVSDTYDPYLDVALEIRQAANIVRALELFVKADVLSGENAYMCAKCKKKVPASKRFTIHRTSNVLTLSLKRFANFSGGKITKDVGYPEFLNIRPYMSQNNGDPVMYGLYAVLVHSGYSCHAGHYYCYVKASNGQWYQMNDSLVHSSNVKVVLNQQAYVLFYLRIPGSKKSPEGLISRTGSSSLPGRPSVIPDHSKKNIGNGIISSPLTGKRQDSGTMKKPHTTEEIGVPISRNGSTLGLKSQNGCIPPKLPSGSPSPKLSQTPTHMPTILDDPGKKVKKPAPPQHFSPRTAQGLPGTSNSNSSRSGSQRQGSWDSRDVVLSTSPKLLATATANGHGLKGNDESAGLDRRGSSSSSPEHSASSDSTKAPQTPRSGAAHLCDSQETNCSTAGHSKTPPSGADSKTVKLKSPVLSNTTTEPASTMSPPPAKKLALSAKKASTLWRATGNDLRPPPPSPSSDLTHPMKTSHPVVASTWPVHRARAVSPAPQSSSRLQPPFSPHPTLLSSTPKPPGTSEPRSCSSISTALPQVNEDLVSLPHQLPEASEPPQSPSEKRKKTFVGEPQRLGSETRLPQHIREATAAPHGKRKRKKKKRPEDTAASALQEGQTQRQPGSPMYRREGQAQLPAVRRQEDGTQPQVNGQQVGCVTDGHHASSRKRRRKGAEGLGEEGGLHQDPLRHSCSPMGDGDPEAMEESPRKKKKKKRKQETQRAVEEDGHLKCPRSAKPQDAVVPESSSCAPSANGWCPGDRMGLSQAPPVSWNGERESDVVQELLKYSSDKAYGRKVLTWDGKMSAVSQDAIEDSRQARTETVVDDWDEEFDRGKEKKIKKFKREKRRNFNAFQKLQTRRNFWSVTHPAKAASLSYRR
Outline: as §1

USP38 = molecular target: T2, USP38 (UniProt Q8NB14)
T2 sequence (whole entry): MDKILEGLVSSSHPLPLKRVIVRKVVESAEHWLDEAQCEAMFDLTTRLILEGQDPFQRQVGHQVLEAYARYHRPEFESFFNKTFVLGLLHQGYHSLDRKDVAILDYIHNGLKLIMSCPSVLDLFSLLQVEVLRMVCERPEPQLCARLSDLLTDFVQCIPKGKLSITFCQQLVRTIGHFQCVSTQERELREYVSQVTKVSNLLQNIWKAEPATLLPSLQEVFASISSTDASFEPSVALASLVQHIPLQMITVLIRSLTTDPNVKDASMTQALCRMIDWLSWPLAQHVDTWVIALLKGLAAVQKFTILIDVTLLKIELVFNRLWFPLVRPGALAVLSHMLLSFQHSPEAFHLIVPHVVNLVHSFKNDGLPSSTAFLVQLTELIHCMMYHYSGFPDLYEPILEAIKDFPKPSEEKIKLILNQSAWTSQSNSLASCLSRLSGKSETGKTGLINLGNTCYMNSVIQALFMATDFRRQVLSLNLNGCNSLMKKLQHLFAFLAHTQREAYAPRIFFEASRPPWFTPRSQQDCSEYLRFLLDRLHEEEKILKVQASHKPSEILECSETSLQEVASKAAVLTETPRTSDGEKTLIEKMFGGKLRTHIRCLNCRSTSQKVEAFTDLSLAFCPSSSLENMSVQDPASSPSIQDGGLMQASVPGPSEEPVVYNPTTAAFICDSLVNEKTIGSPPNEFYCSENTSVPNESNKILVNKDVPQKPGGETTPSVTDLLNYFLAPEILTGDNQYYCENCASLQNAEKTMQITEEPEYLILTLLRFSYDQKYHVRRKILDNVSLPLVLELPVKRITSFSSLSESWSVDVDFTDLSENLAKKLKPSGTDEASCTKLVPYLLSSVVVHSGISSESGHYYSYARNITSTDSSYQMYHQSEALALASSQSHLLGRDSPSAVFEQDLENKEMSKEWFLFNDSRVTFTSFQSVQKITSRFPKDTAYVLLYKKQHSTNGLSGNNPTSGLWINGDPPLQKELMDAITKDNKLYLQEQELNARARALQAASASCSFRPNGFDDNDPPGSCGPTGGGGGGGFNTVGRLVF
Outline: as §1

USP39 = molecular target: T3, USP39 (UniProt Q53GS9)
T3 sequence (whole entry): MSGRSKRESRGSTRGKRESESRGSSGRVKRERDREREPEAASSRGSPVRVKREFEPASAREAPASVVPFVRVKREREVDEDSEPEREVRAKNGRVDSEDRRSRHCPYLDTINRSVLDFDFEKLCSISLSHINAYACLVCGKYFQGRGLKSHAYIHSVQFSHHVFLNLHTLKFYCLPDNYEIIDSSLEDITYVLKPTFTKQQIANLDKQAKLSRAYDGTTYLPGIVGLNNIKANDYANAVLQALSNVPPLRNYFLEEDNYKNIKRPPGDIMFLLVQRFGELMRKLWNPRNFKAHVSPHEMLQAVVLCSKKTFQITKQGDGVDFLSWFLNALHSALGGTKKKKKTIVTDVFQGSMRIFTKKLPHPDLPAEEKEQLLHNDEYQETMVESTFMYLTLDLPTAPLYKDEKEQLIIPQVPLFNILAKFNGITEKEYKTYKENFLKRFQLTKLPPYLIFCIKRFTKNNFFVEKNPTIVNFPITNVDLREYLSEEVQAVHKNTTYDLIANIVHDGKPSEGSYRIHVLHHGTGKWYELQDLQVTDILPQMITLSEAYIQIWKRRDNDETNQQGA
Outline: as §1

USP4 = molecular target: T4, USP4 (UniProt Q13107)
T4 sequence (whole entry): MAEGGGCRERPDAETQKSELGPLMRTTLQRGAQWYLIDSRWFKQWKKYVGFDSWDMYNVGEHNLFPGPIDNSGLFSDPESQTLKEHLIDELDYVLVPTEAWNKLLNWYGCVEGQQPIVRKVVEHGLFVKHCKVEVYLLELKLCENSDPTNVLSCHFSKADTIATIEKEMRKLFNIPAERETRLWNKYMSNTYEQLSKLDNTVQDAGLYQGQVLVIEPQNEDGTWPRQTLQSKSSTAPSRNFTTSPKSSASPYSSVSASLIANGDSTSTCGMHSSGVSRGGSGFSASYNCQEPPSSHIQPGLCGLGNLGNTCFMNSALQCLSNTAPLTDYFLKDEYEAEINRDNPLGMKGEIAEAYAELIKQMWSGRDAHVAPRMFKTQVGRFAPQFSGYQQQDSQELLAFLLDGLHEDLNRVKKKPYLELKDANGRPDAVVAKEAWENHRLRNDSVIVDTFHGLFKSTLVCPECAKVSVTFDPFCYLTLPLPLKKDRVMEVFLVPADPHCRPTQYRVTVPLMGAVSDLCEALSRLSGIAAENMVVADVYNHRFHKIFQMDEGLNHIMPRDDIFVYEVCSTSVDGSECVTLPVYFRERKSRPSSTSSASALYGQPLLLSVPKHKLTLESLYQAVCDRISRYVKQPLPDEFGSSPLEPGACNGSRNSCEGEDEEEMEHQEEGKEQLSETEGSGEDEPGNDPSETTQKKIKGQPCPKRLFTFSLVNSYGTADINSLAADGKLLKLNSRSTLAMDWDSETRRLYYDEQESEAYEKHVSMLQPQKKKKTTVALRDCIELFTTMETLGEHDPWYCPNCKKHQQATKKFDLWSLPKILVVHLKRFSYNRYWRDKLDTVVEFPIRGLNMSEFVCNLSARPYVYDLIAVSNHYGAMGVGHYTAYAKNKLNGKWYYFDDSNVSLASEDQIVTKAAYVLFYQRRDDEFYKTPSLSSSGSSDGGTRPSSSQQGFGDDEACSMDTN
Outline: as §1

Measured: log2 ratio of Biotin-Ahx-Ub-VS probe labelling

Sequence of USP34 (Q70CQ2 whole entry, the tested form may be a part): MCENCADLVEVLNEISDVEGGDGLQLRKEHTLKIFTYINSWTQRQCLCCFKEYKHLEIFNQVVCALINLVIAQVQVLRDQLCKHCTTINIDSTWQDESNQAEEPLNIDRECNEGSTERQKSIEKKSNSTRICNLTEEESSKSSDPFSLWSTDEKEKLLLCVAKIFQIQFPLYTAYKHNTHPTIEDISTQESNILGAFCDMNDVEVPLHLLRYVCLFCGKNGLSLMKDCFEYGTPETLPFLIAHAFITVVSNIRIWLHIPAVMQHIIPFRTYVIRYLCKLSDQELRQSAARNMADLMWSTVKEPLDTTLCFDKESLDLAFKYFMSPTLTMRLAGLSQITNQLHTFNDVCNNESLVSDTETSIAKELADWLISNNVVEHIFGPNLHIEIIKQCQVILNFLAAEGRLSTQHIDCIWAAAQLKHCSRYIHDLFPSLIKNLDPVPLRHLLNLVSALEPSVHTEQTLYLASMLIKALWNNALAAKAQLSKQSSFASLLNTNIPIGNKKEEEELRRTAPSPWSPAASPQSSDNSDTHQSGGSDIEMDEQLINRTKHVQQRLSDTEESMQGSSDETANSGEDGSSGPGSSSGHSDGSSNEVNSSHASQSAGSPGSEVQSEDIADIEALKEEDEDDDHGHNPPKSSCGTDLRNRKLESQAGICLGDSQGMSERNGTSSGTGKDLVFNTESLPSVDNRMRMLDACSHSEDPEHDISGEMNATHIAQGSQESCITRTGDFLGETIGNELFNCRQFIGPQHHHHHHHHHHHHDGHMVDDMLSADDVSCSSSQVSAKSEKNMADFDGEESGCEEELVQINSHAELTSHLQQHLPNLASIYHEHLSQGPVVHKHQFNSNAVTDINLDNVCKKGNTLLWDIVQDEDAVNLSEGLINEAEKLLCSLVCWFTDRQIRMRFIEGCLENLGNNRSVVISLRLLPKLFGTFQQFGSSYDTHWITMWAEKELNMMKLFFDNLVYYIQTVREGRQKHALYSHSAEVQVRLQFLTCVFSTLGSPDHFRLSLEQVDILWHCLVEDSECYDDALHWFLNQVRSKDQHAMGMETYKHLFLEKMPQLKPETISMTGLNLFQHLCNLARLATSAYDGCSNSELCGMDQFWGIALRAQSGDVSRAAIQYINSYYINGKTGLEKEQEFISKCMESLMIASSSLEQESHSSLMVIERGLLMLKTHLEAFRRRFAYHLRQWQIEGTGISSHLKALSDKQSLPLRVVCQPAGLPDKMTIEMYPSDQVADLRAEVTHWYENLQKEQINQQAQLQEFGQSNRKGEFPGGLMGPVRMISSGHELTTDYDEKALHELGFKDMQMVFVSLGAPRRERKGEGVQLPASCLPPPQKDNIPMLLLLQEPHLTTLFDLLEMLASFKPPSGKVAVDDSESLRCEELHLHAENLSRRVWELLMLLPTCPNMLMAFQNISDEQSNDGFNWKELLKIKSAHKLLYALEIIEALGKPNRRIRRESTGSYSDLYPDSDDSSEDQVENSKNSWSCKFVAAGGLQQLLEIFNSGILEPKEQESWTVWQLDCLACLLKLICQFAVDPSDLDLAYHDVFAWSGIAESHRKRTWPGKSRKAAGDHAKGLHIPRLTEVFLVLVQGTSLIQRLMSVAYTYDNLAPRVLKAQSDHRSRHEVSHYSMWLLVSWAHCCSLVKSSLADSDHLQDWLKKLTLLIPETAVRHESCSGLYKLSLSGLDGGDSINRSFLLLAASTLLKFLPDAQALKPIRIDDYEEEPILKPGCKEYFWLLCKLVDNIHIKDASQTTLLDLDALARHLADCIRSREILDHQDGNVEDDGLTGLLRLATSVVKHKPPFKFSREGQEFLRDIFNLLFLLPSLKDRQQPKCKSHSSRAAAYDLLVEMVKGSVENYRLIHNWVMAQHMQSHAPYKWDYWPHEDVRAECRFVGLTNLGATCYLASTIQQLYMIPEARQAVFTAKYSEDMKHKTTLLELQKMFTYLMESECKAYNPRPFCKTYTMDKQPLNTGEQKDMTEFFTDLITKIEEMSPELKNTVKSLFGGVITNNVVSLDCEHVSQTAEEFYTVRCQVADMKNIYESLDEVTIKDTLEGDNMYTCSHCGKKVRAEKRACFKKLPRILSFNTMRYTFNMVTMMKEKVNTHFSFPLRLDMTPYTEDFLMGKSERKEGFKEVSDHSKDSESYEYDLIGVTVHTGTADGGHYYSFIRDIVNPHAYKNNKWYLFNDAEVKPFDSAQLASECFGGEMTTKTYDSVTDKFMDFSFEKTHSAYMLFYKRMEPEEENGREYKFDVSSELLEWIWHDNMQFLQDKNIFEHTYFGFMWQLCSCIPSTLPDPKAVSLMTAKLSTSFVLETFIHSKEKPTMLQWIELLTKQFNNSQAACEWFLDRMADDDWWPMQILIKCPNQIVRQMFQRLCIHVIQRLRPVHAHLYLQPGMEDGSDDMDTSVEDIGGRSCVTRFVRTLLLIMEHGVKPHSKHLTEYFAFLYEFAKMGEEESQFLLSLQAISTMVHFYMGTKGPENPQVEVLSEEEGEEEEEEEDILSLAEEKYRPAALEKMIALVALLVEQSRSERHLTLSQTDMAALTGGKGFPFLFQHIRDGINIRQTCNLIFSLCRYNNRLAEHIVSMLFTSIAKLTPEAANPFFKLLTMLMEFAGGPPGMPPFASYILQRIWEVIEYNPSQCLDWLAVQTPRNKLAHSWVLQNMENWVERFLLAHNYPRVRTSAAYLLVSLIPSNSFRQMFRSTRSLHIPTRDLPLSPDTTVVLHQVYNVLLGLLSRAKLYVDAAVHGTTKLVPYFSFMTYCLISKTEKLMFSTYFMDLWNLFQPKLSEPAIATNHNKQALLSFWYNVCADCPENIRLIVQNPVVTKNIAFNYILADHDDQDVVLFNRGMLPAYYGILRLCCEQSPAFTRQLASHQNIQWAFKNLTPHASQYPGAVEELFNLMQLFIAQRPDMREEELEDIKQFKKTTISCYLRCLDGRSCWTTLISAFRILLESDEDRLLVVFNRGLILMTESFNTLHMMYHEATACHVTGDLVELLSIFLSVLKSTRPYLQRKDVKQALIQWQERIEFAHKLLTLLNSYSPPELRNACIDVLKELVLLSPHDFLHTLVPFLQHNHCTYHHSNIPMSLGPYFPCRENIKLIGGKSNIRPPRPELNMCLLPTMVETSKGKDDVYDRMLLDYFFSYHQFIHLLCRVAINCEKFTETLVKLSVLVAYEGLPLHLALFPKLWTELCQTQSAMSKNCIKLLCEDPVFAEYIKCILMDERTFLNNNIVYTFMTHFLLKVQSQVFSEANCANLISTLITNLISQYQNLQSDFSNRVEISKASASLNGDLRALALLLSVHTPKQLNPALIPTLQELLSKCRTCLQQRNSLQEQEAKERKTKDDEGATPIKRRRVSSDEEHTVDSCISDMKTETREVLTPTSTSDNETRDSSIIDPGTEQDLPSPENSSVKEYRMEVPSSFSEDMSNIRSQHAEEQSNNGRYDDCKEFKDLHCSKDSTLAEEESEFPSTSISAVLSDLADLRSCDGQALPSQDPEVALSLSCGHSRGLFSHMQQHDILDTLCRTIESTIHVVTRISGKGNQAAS

O=C(O)C1Cc2ccccc2CN1C(=O)CCl (stereo not given)
inactive: USP34 -0.101 | USP36 -0.224 | USP38 -0.252 | USP39 -0.281 | USP4 -0.207
